Several values for one entry are separate records, joined by “and”; a condition that tells them apart may be missing. Equal values may be shown once. Some structures have more than one record in an assay (separate samples or runs), and their calls can disagree. Activity calls are given as the source filed them. How the source made its calls: active means hit-call score of the fitted dose curve at least 0.9, where 1 is the maximum; inactive means score below 0.9.

Conditions in all cases: primary human HUVEC with PBMC; actives raise or lower the signal
Experiment [1] can be described thus: BSK_LPS_PGE2: BioMAP Diversity Plus: LPS Assay for Prostaglandin E2 (PGE2) Biomarker Activity (AID 2283082).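 On AC50: secreted prostaglandin E2 measured by ELISA in LPS-stimulated co-culture.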 In outline: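 LPS-activated HUVEC/PBMC co-culture; cmpd dosed, 24 h; PGE2 by ELISA; bidirectional fit vs DMSO; SRB (0.1%, TCA-fixed, 560 nm) in parallel plates for overt cytotox.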
Read-out in experiment [2]: Macrophage colony-stimulating factor (MCSF), CSF1 (gene 1435)
In words: BSK_LPS_MCSF: BioMAP Diversity Plus: LPS Assay for Macrophage colony-stimulating factor (MCSF) Biomarker Activity (AID 2283083). In outline: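 Bidirectional fitting against DMSO was applied to M-CSF levels read by ELISA at 24 h post-dose. The system pairs human umbilical vein endothelium with peripheral blood mononuclear cells; parallel SRB staining tracked cytotoxicity.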

Read-out in experiment [3]: Tissue Factor, F3 (gene 2152)
The experiment is described as follows: BSK_LPS_TissueFactor: BioMAP Diversity Plus: LPS Assay for Tissue Factor Biomarker Activity (AID 2283084). A digest of the protocol:
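Compound was added to an endothelial cell/PBMC co-culture, and after 24 h tissue factor (CD142) was read by ELISA. Gain or loss of signal was fitted against a DMSO baseline, and parallel SRB staining (560 nm) tracked overt cytotoxicity.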

Read-out in experiment [4]: Tumor necrosis factor (Homo sapiens) (UniProt P01375)
The experiment is described as follows: BSK_LPS_TNFa: BioMAP Diversity Plus: LPS Assay for Tumour Necrosis Factor alpha (TNFa) Biomarker Activity (AID 2283085). A digest of the protocol:
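Read-out is ELISA of TNFa in primary human endothelial cell–PBMC co-cultures at 24 h after compound. Activity in either direction was fitted against DMSO.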

Read-out in experiment [5]: Vascular cell adhesion molecule 1 (VCAM1), VCAM1 (gene 7412)
The experiment is described as follows: BSK_LPS_VCAM1: BioMAP Diversity Plus: LPS Assay for Vascular cell adhesion molecule 1 (VCAM1) Biomarker Activity (AID 2283086). In outline: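 HUVEC + PBMC co-culture, LPS system; compound 24 h; VCAM-1 by ELISA; bidirectional fit vs DMSO control; parallel SRB (0.1%, TCA-fixed, 560 nm) for cytotoxicity.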

Read-out in experiment [6]: CD38, CD38 (gene 952)
The experiment is described as follows: BSK_SAg_CD38: BioMAP Diversity Plus: SAg Assay for CD38 Biomarker Activity (AID 2283087). In outline: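 Human HUVEC plus PBMC co-culture stimulated with superantigen; CD38 measured by ELISA 24 h after chemical dosing. Fluorescence read-out, bidirectional fit against DMSO; cytotoxicity tracked in parallel by SRB and Alamar Blue.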

Read-out in experiment [7]: CD40, CD40 (gene 958)
The experiment is described as follows: BSK_SAg_CD40: BioMAP Diversity Plus: SAg Assay for CD40 Biomarker Activity (AID 2283088). A digest of the protocol: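 CD40 is measured by fluorescence ELISA in an endothelial/PBMC primary human co-culture at 24 h post-dose. Fitting is bidirectional, DMSO baseline. Parallel SRB staining (560 nm) flags cytotoxicity.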

Read-out in experiment [8]: CD69, CD69 (gene 969)
The experiment is described as follows: BSK_SAg_CD69: BioMAP Diversity Plus: SAg Assay for CD69 Biomarker Activity (AID 2283089).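 On AC50: cell surface CD69 protein quantified by ELISA with fluorescence detection.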 In outline: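 Endothelial/PBMC co-culture; chemical added; 24 h incubation; CD69 ELISA with fluorescence detection; bidirectional fit vs DMSO.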

Read-out in experiment [9]: Monocyte Chemoattractant Protein-1 (MCP1), CCL2 (gene 6347)
The experiment is described as follows: BSK_SAg_MCP1: BioMAP Diversity Plus: SAg Assay for Monocyte Chemoattractant Protein-1 (MCP1) Biomarker Activity (AID 2283090). In outline:
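MCP-1 levels in the endothelial–PBMC SAg co-culture were quantified by ELISA at 24 h post-dosing; both increases and decreases versus DMSO scored. Cytotoxicity monitored by SRB total protein in parallel cultures.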

Read-out in experiment [10]: E-selectin (Homo sapiens) (UniProt P16581)
In words: BSK_SAg_Eselectin: BioMAP Diversity Plus: SAg Assay for Eselectin Biomarker Activity (AID 2283091). In outline:
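Cell-surface E-selectin is read by ELISA at 24 h in the SAg co-culture of HUVEC and PBMC. Curves are fitted in both directions relative to DMSO. Parallel SRB total-protein staining tracks overt toxicity.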

Sequence of Tumor necrosis factor (Homo sapiens) (P01375 whole entry, looked up): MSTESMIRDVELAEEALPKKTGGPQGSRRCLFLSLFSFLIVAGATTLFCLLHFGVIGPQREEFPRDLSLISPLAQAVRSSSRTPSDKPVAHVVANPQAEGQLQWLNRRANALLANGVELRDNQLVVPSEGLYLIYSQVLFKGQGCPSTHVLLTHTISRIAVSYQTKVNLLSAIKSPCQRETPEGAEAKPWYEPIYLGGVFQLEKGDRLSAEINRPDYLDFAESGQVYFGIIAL
Sequence of E-selectin (Homo sapiens) (P16581 whole entry, looked up): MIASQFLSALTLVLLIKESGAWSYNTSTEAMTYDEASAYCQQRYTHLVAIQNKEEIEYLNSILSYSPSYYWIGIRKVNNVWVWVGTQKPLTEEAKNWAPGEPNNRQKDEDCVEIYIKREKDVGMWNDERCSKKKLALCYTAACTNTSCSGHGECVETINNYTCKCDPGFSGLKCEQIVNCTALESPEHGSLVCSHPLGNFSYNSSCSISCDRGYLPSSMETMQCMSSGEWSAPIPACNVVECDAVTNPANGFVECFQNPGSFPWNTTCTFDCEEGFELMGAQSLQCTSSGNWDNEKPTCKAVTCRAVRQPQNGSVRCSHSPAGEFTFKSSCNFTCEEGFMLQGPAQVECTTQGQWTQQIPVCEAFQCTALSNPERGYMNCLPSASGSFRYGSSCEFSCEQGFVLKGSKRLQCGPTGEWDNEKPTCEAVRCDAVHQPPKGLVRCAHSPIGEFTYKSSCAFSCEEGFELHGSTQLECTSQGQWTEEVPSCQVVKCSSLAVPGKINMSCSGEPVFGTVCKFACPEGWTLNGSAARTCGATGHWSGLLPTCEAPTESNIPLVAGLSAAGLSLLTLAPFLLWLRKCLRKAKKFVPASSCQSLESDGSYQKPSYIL

For the compound `O=C(NO)C1(NS(=O)(=O)c2ccc(Oc3ccc(F)cc3)cc2)CCOCC1`, the outcome in [1], in [2], in [3], in experiment [5], in experiment [6] and in experiment [7] was inactive. For the same compound, the result in experiment [8], in [9] and in [10] was inactive. Besides, in experiment [4], the half-maximal activity concentration (AC50) – broadly, the concentration at which the activity in the assay is half-maximal – was 3.97 µM (active).

As for `CCCCCCOC(=O)CC(CC(=O)OCCCCCC)(OC(=O)CCC)C(=O)OCCCCCC`, the outcome in experiment [1], in experiment [2], in experiment [3], in experiment [4], in experiment [5] and in experiment [6] was inactive. The result in experiment [7], in [8] and in experiment [10] was inactive.

In the case of `COS(C)(=O)=O`, the outcome in experiment [1], in experiment [2], in [3], in [4], in experiment [5] and in experiment [6] was inactive. For the same compound, the outcome in [7], in experiment [8] and in [10] was inactive.

Regarding `O=C1CN(N=Cc2ccc([N+](=O)[O-])o2)C(=O)N1`, the result in experiment [1], in [2], in experiment [3], in [4], in experiment [6] and in experiment [7] was inactive. For the same compound, the result in [9] was inactive. The concentration at half-maximal activity (AC50) in [5] was 20 µM (active); in experiment [10], 9.33 µM (active).

As to `CCCCCOC(C)=O`, the result in experiment [1], in experiment [2], in experiment [3], in experiment [5], in experiment [6] and in [7] was inactive. Besides, the result in experiment [8] and in [10] was inactive. In addition, in experiment [4], the half-maximal activity concentration (AC50) is 10.1 µM (active).

Regarding `OCCC(F)(F)C(F)(F)C(F)(F)C(F)(F)F`, the result in [1], in experiment [2], in experiment [3], in [4], in [5] and in [6] was inactive. Also, the outcome in experiment [9] and in experiment [10] was inactive. Further, in experiment [6], the half-maximal activity concentration (AC50) is 0.234 µM (active).

In the case of `NCC(F)(F)C(F)(F)C(F)(F)C(F)(F)F`, the outcome in experiment [1], in experiment [2], in experiment [3], in [4], in experiment [5] and in experiment [6] was inactive. For the same compound, the result in experiment [7], in experiment [8] and in experiment [10] was inactive.

`C=CCc1cc(S(=O)(=O)c2ccc(O)c(CC=C)c2)ccc1O`: the concentration at half-maximal activity (AC50) was 32.3 µM (active) in [1]; 28.6 µM (active) in experiment [2]; 32.7 µM (active) in experiment [3]; 29.8 µM (active) in experiment [4]; 30 µM (active) in [5]; 14.5 µM (active) in experiment [6]. Further, the concentration at half-maximal activity (AC50) in experiment [7] is 11.6 µM (active); in experiment [9], 15.1 µM (active); in experiment [10] it was 13.8 µM (active).

Consider `c1ccc2cc3ccccc3cc2c1`, for which the outcome in [1], in experiment [2], in experiment [3], in [4], in experiment [5] and in experiment [6] was inactive. In addition, the result in experiment [7], in experiment [8] and in experiment [10] was inactive.

Take `Cc1ncc([C@@H](CCCCCCc2ccc3c(n2)NCCC3)CC(=O)O)cn1`: the result in experiment [1], in [2], in [3], in [4], in experiment [5] and in experiment [6] was inactive. For the same compound, the outcome in experiment [7], in experiment [8], in experiment [9] and in [10] was inactive.

For the compound `OCc1ccccc1`, the result in experiment [1], in experiment [2], in experiment [3], in [4], in experiment [5] and in experiment [6] was inactive. Moreover, the result in experiment [7], in experiment [8], in [9] and in experiment [10] was inactive.

In the case of `Cc1nc(-c2ccccn2)ncc1C(=O)Nn1cc(C)c2cc(F)ccc21`, the outcome in experiment [1], in experiment [2], in [3], in experiment [4], in [5] and in experiment [6] was inactive. The result in experiment [7], in experiment [8], in [9] and in experiment [10] was inactive.

In the case of `CCCC(CCC)C(=O)O`, the result in experiment [1], in experiment [2], in [3], in experiment [4], in experiment [5] and in experiment [6] was inactive. In addition, the outcome in [7], in [8], in experiment [9] and in experiment [10] was inactive.

On to `Cn1cc[nH]c1=S`, for which the result in experiment [1], in [2], in [3], in experiment [4], in experiment [5] and in experiment [6] was inactive. Moreover, the outcome in [7], in experiment [8] and in [10] was inactive.

For the compound `CC(C)CC(C)O` (centres undefined), the result in [1], in experiment [2], in experiment [3], in experiment [4], in experiment [5] and in experiment [6] was inactive. Also, the outcome in [7], in [9] and in experiment [10] was inactive.

For `COc1cc(C(C)C)c2c(c1)S(=O)(=O)N(COc1cc(=O)n3cccc(OCCN4CCCCC4)c3n1)C2=O`, the outcome in [1], in [3], in [4] and in [6] was inactive. Further, the AC50 in [2] was 5 µM (active); in experiment [5], 6.02 µM (active); in experiment [7], 5 µM (active); in experiment [8], 5 µM (active); in experiment [10], 5 µM (active).

As to `OCCNCCO`, the outcome in experiment [1], in experiment [2], in experiment [3], in [4], in experiment [5] and in experiment [6] was inactive. Moreover, the outcome in experiment [7], in experiment [8], in experiment [9] and in experiment [10] was inactive.

Turning to `NC(=O)N(O)[C@@H]1COc2cc(OCc3ccccc3)ccc21`, the AC50 in experiment [1] was 3.45 µM (active). Moreover, the result in experiment [2], in experiment [3], in experiment [4], in [5], in experiment [6] and in [7] was inactive. The outcome in experiment [8] and in experiment [10] was inactive.

For `CCCCCCCCCCCCCCCCOS(=O)(=O)O`, the result in experiment [1], in experiment [2], in experiment [3], in experiment [4], in [5] and in experiment [7] was inactive. Besides, the outcome in [8], in experiment [9] and in experiment [10] was inactive. The AC50 in [6] is 5.57 µM (active).

Regarding `O=C(O)c1ccc2c(c1)nc(C(=O)NC1CCN(C3CC3)CC1)n2Cc1cc(-c2ccc(Cl)s2)on1`, the outcome in [1], in [2], in experiment [3], in [4], in experiment [5] and in experiment [6] was inactive. The outcome in [7], in experiment [8], in experiment [9] and in experiment [10] was inactive.

In the case of `CCCCC(CC)C(=O)OCCOCCOCCOC(=O)C(CC)CCCC` (centres undefined), the result in experiment [1], in experiment [2], in experiment [3], in [4], in experiment [5] and in experiment [6] was inactive. The outcome in experiment [7], in experiment [9] and in experiment [10] was inactive.

`CC(C)CCCCCCOC(=O)C1CCCCC1C(=O)OCCCCCCC(C)C` (centres undefined): the result in experiment [1], in experiment [2], in [3], in experiment [4], in experiment [5] and in experiment [6] was inactive. Also, the result in [7], in [9] and in experiment [10] was inactive.

`OC(O)(C(F)C(O)(O)C(F)(F)F)C(F)(F)F`: the outcome in experiment [1], in experiment [2], in [3], in [5], in [7] and in experiment [8] was inactive. For the same compound, the outcome in experiment [10] was inactive. The half-maximal activity concentration (AC50) is 0.308 µM (active) in experiment [3]; 4 µM (active) and 13.3 µM (active) in experiment [4]; 16.6 µM (active) and 18.1 µM (active) in experiment [6].

In the case of `FC(F)(F)C(F)(F)C(F)(F)C(F)(F)C(F)(F)C(F)(F)I`, the result in experiment [1], in [2], in experiment [3], in experiment [4], in [5] and in experiment [6] was inactive. For the same compound, the outcome in [7], in experiment [8] and in experiment [10] was inactive.

On to `CC[C@H](C)C(=O)O[C@H]1C[C@H](O)C=C2C=C[C@H](C)[C@H](CC[C@@H](O)C[C@@H](O)CC(=O)O)[C@H]21`, for which the outcome in experiment [1], in experiment [2], in [3], in experiment [4], in experiment [5] and in [6] was inactive. In addition, the result in experiment [7] was inactive. The AC50 is 14.6 µM (active) in experiment [9] and 7.03 µM (active) in experiment [10].

Source of the values: PubChem BioAssay (EPA / NIEHS).
